From the supplement of paper PMC8728848
The full list was thinned out, with the strongest signals kept by preference.

Legend:
Experiment in all cases: glycan array binding signal (z-score within array); higher = stronger binding
Settings in all cases: glycan notation: IUPAC condensed, linker removed
[1] = biological target: Fuc(a1-2)Gal(b1-3)[Fuc(a1-4)]GlcNAc
Outline: (§1)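 Arrays were curated from the Consortium for Functional Glycomics database, 3228 in total, and kept only where the protein sequence was available. Binding is expressed as a within-array Z-score. This score was averaged across arrays of the same protein sequence at different concentrations or buffers and across linkers, and negative values can be read as non-binding.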

[2] = biological target: Fuc(a1-2)Gal6S(b1-3)GlcNAc6S
Outline: as §1

[3] = biological target: Fuc(a1-2)[Gal(a1-3)]Gal(b1-3)GlcNAc
Outline: as §1

[4] = biological target: Fuc(a1-2)[Gal(a1-3)]Gal(b1-3)GlcNAc(b1-2)Man(a1-3)[Fuc(a1-2)[Gal(a1-3)]Gal(b1-3)GlcNAc(b1-2)Man(a1-6)]Man(b1-4)GlcNAc(b1-4)GlcNAc
Outline: as §1

[5] = biological target: Fuc(a1-3)[Gal(b1-4)]Glc6S
Outline: as §1

[6] = biological target: Fuc(a1-3)[Gal(b1-4)]GlcNAc(b1-3)Gal(b1-4)[Fuc(a1-3)]GlcNAc
Outline: as §1

[7] = biological target: Fuc(a1-3)[Gal(b1-4)]GlcNAc6S
Outline: as §1

[8] = biological target: Gal(a1-3)Fuc(a1-2)Gal(b1-4)GlcNAc(b1-3)[Gal(a1-3)Fuc(a1-2)Gal(b1-4)GlcNAc(b1-6)]GalNAc
Outline: as §1

[9] = biological target: Gal(a1-3)Gal(b1-3)GlcNAc
Outline: as §1

[10] = biological target: Gal(b1-3)GalNAc
Outline: as §1

[11] = biological target: Gal(b1-3)GalNAc(a1-3)[Fuc(a1-2)]Gal(b1-4)Glc
Outline: as §1

[12] = biological target: Gal(b1-3)GlcNAc(b1-2)Man
Outline: as §1

[13] = biological target: Gal(b1-3)[Fuc(a1-4)]GlcNAc(b1-2)Man(a1-3)[Gal(b1-3)[Fuc(a1-4)]GlcNAc(b1-2)Man(a1-6)]Man(b1-4)GlcNAc(b1-4)[Fuc(a1-6)]GlcNAc
Outline: as §1

[14] = biological target: Gal(b1-3)[Neu5Ac(a2-6)]GalNAc
Outline: as §1

[15] = biological target: Gal(b1-4)Glc6S
Outline: as §1

[16] = biological target: Gal(b1-4)GlcNAc(b1-3)Gal(b1-4)GlcNAc(b1-2)[Gal(b1-4)GlcNAc(b1-3)Gal(b1-4)GlcNAc(b1-6)]Man(a1-6)[Gal(b1-4)GlcNAc(b1-3)Gal(b1-4)GlcNAc(b1-2)Man(a1-3)]Man(b1-4)GlcNAc(b1-4)GlcNAc
Outline: as §1

[17] = biological target: Gal(b1-4)GlcNAc(b1-3)Gal(b1-4)GlcNAc(b1-3)Gal(b1-4)GlcNAc(b1-3)Gal(b1-4)GlcNAc(b1-2)Man(a1-3)[Gal(b1-4)GlcNAc(b1-3)Gal(b1-4)GlcNAc(b1-3)Gal(b1-4)GlcNAc(b1-3)Gal(b1-4)GlcNAc(b1-2)Man(a1-6)]Man(b1-4)GlcNAc(b1-4)[Fuc(a1-6)]GlcNAc
Outline: as §1

[18] = biological target: Gal(b1-4)GlcNAc(b1-3)Gal(b1-4)GlcNAc(b1-3)GalNAc
Outline: as §1

[19] = biological target: Gal(b1-4)GlcNAc(b1-6)Gal(b1-4)GlcNAc
Outline: as §1

[20] = biological target: Gal3S(b1-3)[Fuc(a1-4)]GlcNAc
Outline: as §1

[21] = biological target: Gal3S6S(b1-4)GlcNAc6S
Outline: as §1

[22] = biological target: Gal6P(b1-4)GlcNAc
Outline: as §1

[23] = biological target: Gal6S(b1-4)Glc6S
Outline: as §1

[24] = biological target: GalNAc(b1-4)GlcNAc6S
Outline: as §1

[25] = biological target: Glc(a1-4)Glc(a1-4)Glc(a1-4)Glc
Outline: as §1

[26] = biological target: GlcNAc(b1-2)Gal(b1-3)GalNAc
Outline: as §1

[27] = biological target: GlcNAc(b1-2)Man(a1-3)[GlcNAc(b1-2)Man(a1-6)]Man(b1-4)GlcNAc(b1-4)[Fuc(a1-6)]GlcNAc
Outline: as §1

[28] = biological target: GlcNAc(b1-2)[GlcNAc(b1-6)]Man(a1-6)[GlcNAc(b1-2)Man(a1-3)]Man(b1-4)GlcNAc(b1-4)GlcNAc
Outline: as §1

[29] = biological target: GlcNAc(b1-3)Gal(b1-4)GlcNAc(b1-3)Gal(b1-4)GlcNAc(b1-3)GalNAc
Outline: as §1

[30] = biological target: GlcNAc(b1-3)[GlcNAc(b1-4)][GlcNAc(b1-6)]GlcNAc
Outline: as §1

[31] = biological target: Man(a1-3)[Man(a1-6)]Man(a1-6)[Man(a1-2)Man(a1-3)]Man(b1-4)GlcNAc(b1-4)GlcNAc
Outline: as §1

[32] = biological target: Man(a1-3)[Man(a1-6)]Man(a1-6)[Man(a1-3)]Man
Outline: as §1

[33] = biological target: Man(a1-6)Man
Outline: as §1

[34] = biological target: Neu5Ac(a2-3)Gal(b1-3)GlcNAc(b1-2)Man(a1-3)[GlcNAc(b1-4)][Neu5Ac(a2-3)Gal(b1-3)GlcNAc(b1-2)Man(a1-6)]Man(b1-4)GlcNAc(b1-4)GlcNAc
Outline: as §1

[35] = biological target: Neu5Ac(a2-3)Gal(b1-3)GlcNAc(b1-4)Gal(b1-4)Glc
Outline: as §1

[36] = biological target: Neu5Ac(a2-3)Gal(b1-4)Glc
Outline: as §1

[37] = biological target: Neu5Ac(a2-3)Gal(b1-4)GlcNAc(b1-2)Man
Outline: as §1

[38] = biological target: Neu5Ac(a2-3)Gal(b1-4)GlcNAc(b1-2)[Neu5Ac(a2-3)Gal(b1-4)GlcNAc(b1-4)]Man(a1-3)[GlcNAc(b1-4)][Neu5Ac(a2-3)Gal(b1-4)GlcNAc(b1-4)Man(a1-6)]Man(b1-4)GlcNAc(b1-4)GlcNAc
Outline: as §1

[39] = biological target: Neu5Ac(a2-3)Gal(b1-4)GlcNAc(b1-3)Gal(b1-4)GlcNAc(b1-2)Man(a1-3)[Neu5Ac(a2-3)Gal(b1-4)GlcNAc(b1-3)Gal(b1-4)GlcNAc(b1-2)Man(a1-6)]Man(b1-4)GlcNAc(b1-4)GlcNAc
Outline: as §1

[40] = biological target: Neu5Ac(a2-3)[GalNAc(b1-4)]Gal(b1-4)GlcNAc
Outline: as §1

[41] = biological target: Neu5Ac(a2-6)Gal(b1-4)GlcNAc(b1-2)Man(a1-3)[Gal(b1-4)GlcNAc(b1-2)Man(a1-6)]Man(b1-4)GlcNAc(b1-4)GlcNAc
Outline: as §1

[42] = biological target: Neu5Ac(a2-6)Gal(b1-4)GlcNAc(b1-2)Man(a1-6)[Man(a1-3)]Man(b1-4)GlcNAc(b1-4)GlcNAc
Outline: as §1

[43] = biological target: Neu5Ac(a2-6)Gal(b1-4)GlcNAc(b1-2)[Neu5Ac(a2-6)Gal(b1-4)GlcNAc(b1-4)]Man(a1-3)[GlcNAc(b1-4)][Neu5Ac(a2-6)Gal(b1-4)GlcNAc(b1-4)Man(a1-6)]Man(b1-4)GlcNAc(b1-4)GlcNAc
Outline: as §1

[44] = biological target: Neu5Ac(a2-6)Gal(b1-4)GlcNAc(b1-3)Gal(b1-4)GlcNAc
Outline: as §1

[45] = biological target: Neu5Ac(a2-6)Gal(b1-4)GlcNAc(b1-3)Gal(b1-4)GlcNAc(b1-3)Gal(b1-4)GlcNAc(b1-2)Man(a1-3)[Neu5Ac(a2-6)Gal(b1-4)GlcNAc(b1-3)Gal(b1-4)GlcNAc(b1-3)Gal(b1-4)GlcNAc(b1-2)Man(a1-6)]GalNAc
Outline: as §1

[46] = biological target: Neu5Ac(a2-8)Neu5Ac(a2-3)[GalNAc(b1-4)]Gal(b1-4)Glc
Outline: as §1

[47] = biological target: Neu5Ac(a2-8)Neu5Ac(a2-8)Neu5Ac(a2-8)Neu5Ac(a2-3)[GalNAc(b1-4)]Gal(b1-4)Glc
Outline: as §1

[48] = biological target: Neu5Gc(a2-3)Gal(b1-3)[Fuc(a1-4)]GlcNAc
Outline: as §1

[49] = biological target: Neu5Gc(a2-3)Gal(b1-4)Glc
Outline: as §1

[50] = biological target: Neu5Gc(a2-3)Gal(b1-4)GlcNAc
Outline: as §1

B1: CaSRK1 (Capsicum annuum) (protein)
chain: MALCKIFPFAFILLSCSCYLISGQRFDYPTANLSTTWINSVSAPHSIDYTDGSRIRAILLRGTFGPRYACGFYCNGNCESYLFAIFIVQTNSASQITSPAIGFPQVVWSANRNNPVKINSTLQLTAEGDLVLRDADGTLAWSTNTAGKSVAGLSLTDEGNLALFDSKNATVWQSFDHPTDALVPGQKLVPGMKLTASVSRTNWTAGGLFALSAIDNGLVAFVESNPPQKYFEASVGGSNTSGGSNYVKYLNGSLTLFTHSADTTELILISITPASSAQYMKLESNGHLKVYEWTSRGWREVDDLLTGFRGECNYPTVCGRYGICTMGQCSCPTSSSSRTYFRPIDVRRPSLGCSEVTKLTCQNTKKHSPLEVEDVDYFAFKAGISDTDLNTCKRACLEKCSCKAAFFRSGLNSSRTRGDCYLPTEIFSIMNNEKDRTRYDSVAFIKVQV
- glycan array binding signal (z-score) [1]: -0.523
- glycan array binding signal (z-score) [2]: 2.31
- glycan array binding signal (z-score) [3]: 2.37
- glycan array binding signal (z-score) [4]: -0.546
- glycan array binding signal (z-score) [5]: -0.056
- glycan array binding signal (z-score) [6]: 0.387
- glycan array binding signal (z-score) [7]: 0.606
- glycan array binding signal (z-score) [8]: 3.39
- glycan array binding signal (z-score) [9]: 3.11
- glycan array binding signal (z-score) [10]: -0.395
- glycan array binding signal (z-score) [11]: 0.178
- glycan array binding signal (z-score) [12]: 5.29
- glycan array binding signal (z-score) [13]: -0.295
- glycan array binding signal (z-score) [14]: -0.368
- glycan array binding signal (z-score) [15]: -0.386
- glycan array binding signal (z-score) [16]: 3.63
- glycan array binding signal (z-score) [17]: 0.677
- glycan array binding signal (z-score) [18]: 2.85
- glycan array binding signal (z-score) [19]: 0.04
- glycan array binding signal (z-score) [20]: -0.07
- glycan array binding signal (z-score) [21]: 2.4
- glycan array binding signal (z-score) [22]: -0.342
- glycan array binding signal (z-score) [23]: 0.802
- glycan array binding signal (z-score) [24]: 0.352
- glycan array binding signal (z-score) [25]: 0.933
- glycan array binding signal (z-score) [26]: -0.097
- glycan array binding signal (z-score) [27]: -0.143
- glycan array binding signal (z-score) [28]: -0.46
- glycan array binding signal (z-score) [29]: -0.477
- glycan array binding signal (z-score) [30]: -0.34
- glycan array binding signal (z-score) [31]: -0.258
- glycan array binding signal (z-score) [32]: -0.303
- glycan array binding signal (z-score) [33]: 1.5
- glycan array binding signal (z-score) [34]: -0.549
- glycan array binding signal (z-score) [35]: 0.467
- glycan array binding signal (z-score) [36]: -0.089
- glycan array binding signal (z-score) [37]: 7.73
- glycan array binding signal (z-score) [38]: 0.06
- glycan array binding signal (z-score) [39]: 1.33
- glycan array binding signal (z-score) [40]: -0.414
- glycan array binding signal (z-score) [41]: -0.423
- glycan array binding signal (z-score) [42]: -0.589
- glycan array binding signal (z-score) [43]: -0.513
- glycan array binding signal (z-score) [44]: -0.402
- glycan array binding signal (z-score) [45]: 2.58
- glycan array binding signal (z-score) [46]: -0.56
- glycan array binding signal (z-score) [47]: -0.413
- glycan array binding signal (z-score) [48]: -0.319
- glycan array binding signal (z-score) [49]: 3.18
- glycan array binding signal (z-score) [50]: -0.416
